Out of some 310,000 compounds screened, about 14,000 (4.5%) showed an effect of 50% or more. The effect is printed as a negative number. The list comes from a sample in which strong results are over-represented; it also holds similar structures and randomly drawn compounds.

The record followed here is publication PMC4336329 (PLoS ONE, 2015).
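Note: peak tail current of the secondary pulse compared with the same well before compound.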

The target of this assay is human ether-à-go-go-related gene (hERG) potassium channel (human, UniProt Q12809). As to the kind of experiment: primary screen, population patch clamp on CHO cells stably expressing hERG; higher = less effect of the substance.
Sequence of human ether-à-go-go-related gene (hERG) potassium channel (Q12809 whole entry, looked up): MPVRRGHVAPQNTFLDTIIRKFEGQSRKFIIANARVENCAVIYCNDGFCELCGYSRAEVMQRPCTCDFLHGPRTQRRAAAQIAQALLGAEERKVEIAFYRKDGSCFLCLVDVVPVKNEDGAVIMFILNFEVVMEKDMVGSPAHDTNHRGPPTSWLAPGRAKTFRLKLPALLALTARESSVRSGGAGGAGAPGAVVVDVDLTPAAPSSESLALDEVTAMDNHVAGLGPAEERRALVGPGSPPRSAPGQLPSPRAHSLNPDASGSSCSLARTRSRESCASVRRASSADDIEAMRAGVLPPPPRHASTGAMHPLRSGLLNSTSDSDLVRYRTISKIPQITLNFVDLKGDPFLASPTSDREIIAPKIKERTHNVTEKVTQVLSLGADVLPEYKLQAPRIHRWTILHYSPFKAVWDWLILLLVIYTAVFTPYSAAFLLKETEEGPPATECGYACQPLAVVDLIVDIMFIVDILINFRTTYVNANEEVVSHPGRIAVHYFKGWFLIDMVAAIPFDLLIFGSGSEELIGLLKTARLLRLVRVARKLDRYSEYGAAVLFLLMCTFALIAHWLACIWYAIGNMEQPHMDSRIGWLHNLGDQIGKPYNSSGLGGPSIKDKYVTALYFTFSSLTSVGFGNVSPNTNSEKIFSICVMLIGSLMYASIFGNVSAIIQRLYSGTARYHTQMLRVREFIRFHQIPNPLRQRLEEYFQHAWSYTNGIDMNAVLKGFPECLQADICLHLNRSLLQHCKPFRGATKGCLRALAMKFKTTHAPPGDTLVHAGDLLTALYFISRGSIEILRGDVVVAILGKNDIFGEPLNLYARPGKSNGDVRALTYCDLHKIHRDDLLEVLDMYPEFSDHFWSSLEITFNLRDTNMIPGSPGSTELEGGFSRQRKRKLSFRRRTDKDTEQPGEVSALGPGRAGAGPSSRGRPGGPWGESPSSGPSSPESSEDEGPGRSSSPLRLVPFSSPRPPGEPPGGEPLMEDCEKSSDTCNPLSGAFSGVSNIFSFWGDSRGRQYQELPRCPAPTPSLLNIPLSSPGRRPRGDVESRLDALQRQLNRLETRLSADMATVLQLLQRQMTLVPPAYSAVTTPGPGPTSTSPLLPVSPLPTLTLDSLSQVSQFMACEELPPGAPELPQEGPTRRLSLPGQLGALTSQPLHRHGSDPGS
In the case of `Cc1occc1C(=O)NNC(=S)NCc1ccccc1`, the “hERG current change (%, negative = inhibition) at 10uM” value worked out at 6.47%.
Take `O=C(NCc1cccs1)c1cc(-c2ccccc2)nn1CC1CC(c2cccnc2)=NO1` (stereo not drawn): the “hERG current change (%, negative = inhibition) at 10uM” value is reported as -51.8%.
Regarding `COC(=O)c1ccc(N2CCN(S(=O)(=O)c3ccc(C)cc3)CC2)c([N+](=O)[O-])c1`, the “hERG current change (%, negative = inhibition) at 10uM” value is listed as 4.78%.
Then `O=C(O)Cc1cccc2ccccc12`, with 16.6%; and `CCN(CCCNC(=O)C1CCC(=O)N1Cc1ccccc1Cl)c1cccc(C)c1` (stereo not drawn), with -64.5%.
Regarding `Cc1nnc2ccc(N3CCCCC3)nn12`, the “hERG current change (%, negative = inhibition) at 10uM” value came out at 6.15%.
Regarding `CC(=O)N1CCN(C(=O)c2cc(-c3ccc(Cl)s3)nc3ccccc23)CC1`, the “hERG current change (%, negative = inhibition) at 10uM” value is listed as -51.8%.
On to `COC(=O)c1ccc(N2CCN(C(=O)C3CC3)CC2)c([N+](=O)[O-])c1`, for which the “hERG current change (%, negative = inhibition) at 10uM” value amounted to -7.61%.
As for `C#Cc1ccc([C@@H]2C=C(C(=O)NCc3ccccc3)O[C@H](OCc3ccc(CO)cc3)C2)cc1`, the “hERG current change (%, negative = inhibition) at 10uM” value is 6.15%.
The figure for `O=C(c1ccc(NC2=NC3CS(=O)(=O)CC3S2)cc1)N1CCN(c2ccccc2)CC1` (stereo not drawn) is 20.7%.
For `O=C(NC1CCOC1)c1ccc(OC2CCN(CCc3ccccc3)CC2)cc1` (stereo not drawn), the “hERG current change (%, negative = inhibition) at 10uM” value is recorded as -39.8%.
`Cc1ccccc1NC(=O)CN1C(=O)CSc2ccccc21`: the “hERG current change (%, negative = inhibition) at 10uM” value is listed as 17.3%.
As for `O=S(=O)(c1ccc2c(c1)OCCO2)N1CCC(c2nc3ccc(Cl)cc3[nH]2)CC1`, the “hERG current change (%, negative = inhibition) at 10uM” value is given as -56.6%.
In the case of `Cc1ccc(-c2noc(CN(C(=O)CCN3C(=O)c4ccccc4C3=O)C(C)C)n2)cc1`, the “hERG current change (%, negative = inhibition) at 10uM” value was -63.6%.
Turning to `CNC(=O)N(O)C1N(/N=C/c2c(F)cccc2Cl)C(=S)SC1(C)C` (stereo not drawn), the “hERG current change (%, negative = inhibition) at 10uM” value is given as 18%.
In the case of `O=C(CS(=O)(=O)c1ccc(F)cc1)N1CCN(c2ccccc2)CC1`, the “hERG current change (%, negative = inhibition) at 10uM” value is listed as -42.4%.
For `O=C(NCc1ccccc1Cl)C1CCN(S(=O)(=O)N2CCCCC2)CC1`, the “hERG current change (%, negative = inhibition) at 10uM” value was 1.33%.
In the case of `CCC(=O)N1CCc2cc(S(=O)(=O)CCC(=O)NC3CCCCC3)ccc21`, the “hERG current change (%, negative = inhibition) at 10uM” value is reported as 5.33%.
With `CCCCn1c(N)c(N(C)C(=O)c2ccc(-n3cccn3)cc2)c(=O)[nH]c1=O`, the “hERG current change (%, negative = inhibition) at 10uM” value was 0.138%.
As to `CCn1c(=O)c(=O)[nH]c2cc(C(=O)NC(C)c3ccc(S(N)(=O)=O)cc3)ccc21` (stereo not drawn), the “hERG current change (%, negative = inhibition) at 10uM” value worked out at 3.47%.
On to `CC1(C)CC(=O)c2cc(OCC(=O)NCCCN3CCN(c4ccccc4F)CC3)ccc2O1`, for which the “hERG current change (%, negative = inhibition) at 10uM” value was -47.4%.
In the case of `C/C(=N\NC(=O)c1cccc(S(=O)(=O)N2CCCC2)c1)c1ccc(C)cc1`, the “hERG current change (%, negative = inhibition) at 10uM” value is -50.4%.
As for `Cn1c(NCCCN2CCOCC2)nc2c1c(=O)n(Cc1ccc(Cl)c(Cl)c1)c(=O)n2C`, the “hERG current change (%, negative = inhibition) at 10uM” value is -46%.
Then `COc1cc(OC)cc(C(=O)NC(C(=O)Nc2ccc3c(c2)OCCO3)C(C)C)c1` (stereo not drawn), with -11%; and `COc1cc(NC(=O)NCC2CCN(Cc3ccc(C)cc3)CC2)cc(OC)c1OC`, with -0.392%.
As to `O=C(Nc1ccccc1N1CCN(C(=O)c2ccc(Cl)cc2)CC1)c1cc2ccccc2o1`, the “hERG current change (%, negative = inhibition) at 10uM” value was -2.33%.
Then `CCN(C(=O)COc1ccccc1[N+](=O)[O-])C1CCS(=O)(=O)C1` (stereo not drawn), with 0.104%; and `COc1cccc2sc(=NC(=O)CCS(=O)(=O)c3ccc(C)cc3)n(C)c12`, with 8.32%.
For `Cc1ccc(-c2cc(-c3ccccc3Cl)c(C#N)c(N)n2)o1`, the “hERG current change (%, negative = inhibition) at 10uM” value was determined as 3.05%.
The figure for `NC(=O)C(c1ccc(Cl)cc1)c1ccc(Sc2ccc(Cl)cc2)nn1` (stereo not drawn) is -9.96%; for `Cc1sc2nc(SCC(=O)NCc3ccco3)n(Cc3ccccc3)c(=O)c2c1C` it is -3.84%; for `Cc1cccc(NC(=O)c2sc3nc4c(c(-c5ccco5)c3c2N)CCC4)c1` it is -3.19%.
Consider `CCOC(=O)N1CCN(C(=O)COC(=O)C2CCN(S(=O)(=O)c3c(C)c(C)cc(C)c3C)CC2)CC1`, for which the “hERG current change (%, negative = inhibition) at 10uM” value is on record as -51.9%.
The figure for `COc1ccc(-c2cn3c(C)c(C(=O)N4CCc5ccccc5C4)sc3n2)cc1` is -31.9%.
Then `COc1cccc(CNCc2ccc(OC)cc2OC)c1.O=C(O)C(=O)O`, with -14.1%; and `CCOC(=O)c1c(CS(=O)(=O)c2ccccc2)n(C)c2cc(Br)c(O)c(CN(C)C)c12`, with -50.4%.
Turning to `O=C1c2ccc(Oc3ccc4c(c3)C(=O)N(CCCCO)C4=O)cc2C(=O)N1CCCCO`, the “hERG current change (%, negative = inhibition) at 10uM” value is recorded as -24.1%.
Turning to `CN1CCN(CC(=O)Nc2ccc(S(=O)(=O)N(C)C)cc2)CC1.O=C(O)C(=O)O`, the “hERG current change (%, negative = inhibition) at 10uM” value amounted to 6.74%.
Take `Cc1ccnc2nc(C(=O)OCCOc3ccc(Cl)cc3)nn12`: the “hERG current change (%, negative = inhibition) at 10uM” value is given as -56.2%.
As to `C/C(=N\NC(=O)C1CCCC1)c1ccc(Cl)c(Cl)c1`, the “hERG current change (%, negative = inhibition) at 10uM” value is 13.7%.
Turning to `Cc1cc(C)c2c(CN3CCCCC3)cc(=O)oc2c1`, the “hERG current change (%, negative = inhibition) at 10uM” value is listed as 10.7%.
`Cc1cc(-c2nnc3n2N=C(c2ccccc2)CS3)n[nH]1`: the “hERG current change (%, negative = inhibition) at 10uM” value is reported as -22.7%.
Regarding `CCOC(=O)N1CCC(NC(=O)CS(=O)(=O)Cc2nc(-c3cccc(OC)c3)oc2C)CC1`, the “hERG current change (%, negative = inhibition) at 10uM” value is -54.2%.
Consider `COc1ccc(/C(N)=N/OC(=O)Cc2ccc(C)cc2)cc1`, for which the “hERG current change (%, negative = inhibition) at 10uM” value is given as 9.68%.
The figure for `CCc1ccc(N(C(C)=O)C2C=CS(=O)(=O)C2)cc1` (stereo not drawn) is -6.3%.
